From PubChem BioAssay
Abs 340nm = compounds absorbing at 340 nm. compound absorbance at 340 nm, fold over control. fold change at 10 µM. 65,000 tested, under 10 active;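 active = at 10 µM dose, initial 340 nm absorbance at least 2 fold that of control wells; inactive = change under 2 fold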;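 also: initial absorbance extrapolated from kinetic A340 decline of NADH oxidation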
Autofluor 339 = intrinsic fluorescence of library compounds, ex339/em460 – biochemical, MLSMR library, data from DPM-DC assay, artefact control, profiling panel; compound autofluorescence, ex339/em460 nm, NADH buffer; hits give high values; 1 = no-compound wells, NADH background; actives 5.5% (n = 65,000); fluorescence fold increase at 10 µM;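 active = at 10 µM, mean starting fluorescence two-fold or more over control wells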;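 also: signal is the first read of a kinetic run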
DPM-DC inhibit = inhibitors of Streptococcus pneumoniae diphosphomevalonate decarboxylase; calls only at 10 µM; actives 0.49% (n = 65,000); purified DPM-DC, PK/LDH coupled NADH fluorescence;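 active = the 320 compounds with the highest percent inhibition in the single-dose primary screen, excluding strongly autofluorescent ones, cut at about 32% in these data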;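 also: kinetic rate of NADH fluorescence loss reporting ADP formed by the decarboxylase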
Spn PMK inh = S. pneumoniae PMK inhibition | purified PMK, PK/LDH-coupled NADH absorbance 340 nm | actives 0.49% (n = 65,000) | inhibition, % at 10 µM;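 active = top-ranked compounds by inhibition in the single 10 µM screen, taking a fixed number of the strongest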;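 also: 0% = full reaction with DMSO carrier and 100% = background rate without enzyme reaction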
NADH coupling = blocks coupling enzymes of NAD/NADH assays. coupled PK/LDH NADH assays, four targets. IC50, µM (titrated, usually from 10 µM), without a hit: at the highest dose inhibition. actives 0.02% (n = 65,000);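 active = single-dose screening hits from any of four coupled enzyme assays that gave an IC50 when retested across doses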;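 also: the DPM-DC format reads NADH fluorescence rather than 340 nm absorbance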
MK inhibit = S. pneumoniae mevalonate kinase inhibition; inhibition, % at 10 µM; purified MK, PK/LDH-coupled NADH absorbance 340 nm; actives 0.48% (n = 65,000);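 active = ranked among the strongest by inhibition in the single 10 µM screen, a fixed top-ranked set picked for dose follow-up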
Active calls of the source: *; i = inactive; nt = no result shown; + = active, no number. Shown are actives, neighbours in structure and some others; about 6.5% of the full set was active somewhere.

SMILES	Abs 340nm	Autofluor 339	DPM-DC inhibit	Spn PMK inh	NADH coupling	MK inhibit
Cc1ccc(C2C3=C(CC(C)(C)CC3=O)Nc3n[nH]c(C)c32)cc1 (centres undefined)	1.08	4.93*	nt	12.0	7.0%	1.0
O=c1oc2ccc3ccccc3c2cc1-c1nnc(-c2ccccc2)o1	1.06	4.3*	nt	5.0	12.0%	19.0
C1=C(c2ccc(-c3ccccc3)cc2)Nc2ncnn2C1c1ccco1 (centres undefined)	1.08	3.85*	nt	10.0	9.0%	8.0
O=C(NCc1ccco1)c1cc2nc(-c3cccs3)cc(C(F)(F)F)n2n1	1.1	2.12*	nt	11.0	15.0%	18.0
C=CCn1c(N)c(C(=O)OC(C)(C)C)c2nc3ccccc3nc21	0.98	2.48*	nt	7.0	5.0%	8.0
Cc1ccc(S(=O)(=O)N2CCCC(C(=O)NCC3COCCO3)C2)cc1 (centres undefined)	1.04	1.08	i	1.0	1.0%	3.0
Cn1nc(-c2ccc(Cl)cc2)c2cc(C(=O)N3CCN(C(=O)c4ccco4)CC3)sc21	1.1	1.57	i	7.0	2.0%	0.0
Cc1nc2c3c(-c4ccccc4)c(-c4ccccc4)oc3ncn2n1	1.04	1.96	i	15.0	5.0%	0.0
N#Cc1nc(COc2ccccc2)oc1NCCCn1ccnc1	0.99	1.05	i	2.0	2.0%	4.0
CCCCCCOC(=O)C(C#N)c1nc2ccccc2nc1N1CCCCC1 (centres undefined)	1.01	1.07	i	13.0	4.0%	3.0
O=C(COC(=O)CCC(=O)c1ccc2c(c1)OCCO2)NCc1ccc2c(c1)OCO2	0.98	1.09	i	14.0	7.0%	6.0
O=S(NCc1ccco1)C12CC3CC(CC(C3)C1)C2 (centres undefined)	0.99	1.05	i	1.0	4.0%	16.0
CCOc1cc(C2C(C(=O)N3CCCCC3)=C(C)NC3=C2C(=O)CCC3)cc(Br)c1O (centres undefined)	1.17	2.52*	i	9.0	16.0%	13.0
COC(=O)c1ccccc1NC(=O)c1ccc2c(c1)C(=O)N(Cc1ccco1)C2=O	1.07	3.06*	+	11.0	19.0%	4.0
Cc1csc(SCCn2c(N3CCN(c4ccccc4)CC3)nc3c2c(=O)[nH]c(=O)n3C)n1	1.02	1.09	i	7.0	6.0%	10.0
Cc1ccc2oc(=O)cc(CN3CCOCC3)c2c1	1.01	1.13	i	13.0	6.0%	5.0
Cc1ccc2nc(CCc3nc4ccc(C)cc4o3)oc2c1	0.99	1.06	i	11.0	6.0%	nt
CCOc1cc(S(=O)(=O)NCCc2cccc(C)c2)c(OCC)cc1-n1cnnn1	1	3.66*	nt	11.0	8.0%	4.0
CC(C)OC(=O)CSc1nc(N)c(C#N)c(-c2cccs2)c1C#N	1.11	1.19	i	0.0	0.0%	0.0
CCOc1cccc(NC(=O)C2CC(=O)NC(=Nc3ccccc3)S2)c1 (centres undefined)	1.02	1.04	i	2.0	1.0%	2.0
Cc1nc2c(-c3ccccc3)c(C)nn2c(C)c1CCC(=O)N1CCOCC1	1.08	1.18	i	8.0	5.0%	6.0
CC(C)N(C(=O)Nc1ccc2nccnc2c1)C(C)C	1.07	2.2*	nt	0.0	3.0%	5.0
CN(C)c1ccc(-c2nn3c(C4CCCCC4)nnc3s2)cc1	1.11	2.55*	i	4.0	11.0%	4.0
Cc1cccc(C2CC(c3ccc(Br)cc3)Nc3nc(N)nn32)c1 (centres undefined)	0.99	1.05	i	1.0	2.0%	12.0
N=c1c(C(=O)NCC2CCCO2)cc2c(=O)n3ccccc3nc2n1Cc1cccnc1 (centres undefined)	0.98	3.74*	nt	5.0	3.0%	0.0
SMILES	Abs 340nm	Autofluor 339	DPM-DC inhibit	Spn PMK inh	NADH coupling	MK inhibit
CCCS(=O)(=O)N1CCN(S(=O)(=O)c2ccc(F)cc2)CC1	1.05	1.11	i	0.0	2.0%	6.0
COc1cccc2[nH]c3c(N4CCC(C(N)=O)CC4)ncnc3c12	1.13	3.69*	nt	10.0	8.0%	5.0
O=c1[nH]c2ccccc2nc1C(F)(F)C(F)F	1.05	2.13*	nt	4.0	5.0%	6.0
Cc1ccc(N(CC(O)COCc2ccco2)S(=O)(=O)c2ccc(C)cc2)cc1 (centres undefined)	1.01	1.15	i	4.0	4.0%	9.0
Cc1ccc(OCC(=O)Nc2ccc(O)c(C(=O)O)c2)cc1C	1.03	3.28*	nt	6.0	8.0%	9.0
Cc1ccc(C)c(/C(O)=C2/C(=O)C(=O)N(CCN3CCOCC3)C2c2ccco2)c1 (centres undefined)	1.1	1.06	i	14.0	6.0%	5.0
O=S(=O)(c1ccccc1)c1nc(-c2cccs2)oc1NCC1CCCO1 (centres undefined)	1.06	1.12	i	5.0	3.0%	0.0
CC1CN(C(=O)c2cnn3c(C(F)F)cc(-c4ccccc4)nc23)CC(C)O1 (centres undefined)	1.09	1.79	i	9.0	5.0%	5.0
CCOCCCNC(=O)c1cc2c(-c3ccc(Cl)cc3)nn(C)c2s1	1.06	2.15*	nt	7.0	8.0%	8.0
COc1ccc(-c2cn3c(C)c(C(=O)N4CCN(c5ccc(OC)cc5)CC4)sc3n2)cc1	1.03	1.09	i	15.0	6.0%	2.0
CN1CCN(C(=O)c2cnn3c(C(F)F)cc(C4CC4)nc23)CC1	0.99	1.15	i	0.0	4.0%	9.0
O=C(NCc1ccco1)c1nc2nc(-c3cccs3)cc(C(F)(F)F)n2n1	1.17	3.84*	nt	0.0	1.0%	2.0
CCc1cc2c3c(c(=O)oc2cc1OC)CCCC3	1.08	3.79*	nt	11.0	7.0%	2.0
Cc1cccc(Nc2n[nH]c(=S)s2)c1C	1.06	1.05	+	0.0	29.0%	54.0*
CCOC(=O)N1CCN(C(=O)c2cnn3c(C(F)F)cc(-c4ccc(C)cc4)nc23)CC1	1.11	2.93*	i	2.0	11.0%	0.0
CC(C)c1nc2oc3c(NCC4CCCO4)ncnc3c2c2c1COC(C)(C)C2 (centres undefined)	1.02	3.8*	nt	12.0	11.0%	9.0
COC(=O)CSc1nnc2c3c4c(sc3nc(-n3nc(C)cc3C)n12)COC(C)(C)C4	1.08	2.72*	i	0.0	7.0%	12.0
CC(C)Oc1ccc2c3c(c(=O)oc2c1)CCC3	1.09	2.11*	nt	4.0	2.0%	0.0
O=S1(=O)NC2CCCCCN2c2ccc(F)cc21 (centres undefined)	1.05	3.64*	i	9.0	11.0%	0.0
COc1cc(C2C(C(=O)N3CCOCC3)=C(C)NC3=C2C(=O)CCC3)ccc1OC(C)=O (centres undefined)	1.1	3.69*	nt	16.0	10.0%	3.0
N#CCSc1n[nH]c2nc3c(c(=O)n12)C1(CCCC1)Cc1ccccc1-3	1.06	2.25*	nt	0.0	4.0%	8.0
O=C(CN1C(=O)c2ccccc2C1=O)Nc1ccc(-c2nc3ccccc3o2)cc1	1.08	1.16	i	12.0	5.0%	3.0
O=S(=O)(c1cccs1)N1CCN(CC(O)COc2cc(Cl)ccc2Cl)CC1 (centres undefined)	1.01	1.05	i	10.0	3.0%	0.0
Cc1ccc(-n2nc(-c3ccc(N)cc3)cc2N)cc1	1.04	1.06	i	0.0	3.0%	10.0
O=S(=O)(Nc1cccc2ccccc12)N1CCCC1	1.03	2.46*	i	8.0	9.0%	3.0
